Data taken from PubChem BioAssay AID1159580 (chemical genetic matrix, 2015).
About 2,000 (36%) of roughly 5,500 compounds were called active. Not shown: some 18% with an inconclusive outcome. Rule as the data show it: active = normalized growth mostly below about 0.91 (no sharp cut-off); inconclusive = no clear call, values can overlap the other calls; inactive = mostly above about 0.92. Some of the results follow.

Assay: chemical genetic growth profiling, strain panel (AID 1159580);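 also: tested at 20 µM; growth read once vehicle control cultures reached saturation at 30 °C; 1 = growth at the plate median or of vehicle wells; lower values mean less growth of the strain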
Details: growth OD

Measured: normalized growth

S=c1[nH]c2ccccc2[nH]1
inactive: S. cerevisiae deletion strains, locus YAL013W, strain DEP1, stronger effect = lower value 0.988 | S. cerevisiae deletion strains, locus YBR229C, strain ROT2, stronger effect = lower value 1.01 | S. cerevisiae deletion strains, locus YDL101C, strain DUN1, stronger effect = lower value 1.02 | S. cerevisiae deletion strains, locus YDR150W, strain NUM1, stronger effect = lower value 0.993 | S. cerevisiae deletion strains, locus YEL061C, strain CIN8, stronger effect = lower value 0.982 | S. cerevisiae deletion strains, locus YGR078C, strain PAC10, stronger effect = lower value 1.02 | S. cerevisiae deletion strains, locus YHR030C, strain SLT2, stronger effect = lower value 1 | S. cerevisiae deletion strains, locus YHR087W, strain rtc3, stronger effect = lower value 1.01 | S. cerevisiae deletion strains, locus YJR043C, strain POL32, stronger effect = lower value 0.988 | S. cerevisiae deletion strains, locus YJR075W, strain HOC1, stronger effect = lower value 1.01 | S. cerevisiae deletion strains, locus YLR039C, strain RIC1, stronger effect = lower value 0.99 | S. cerevisiae deletion strains, locus YLR058C, strain SHM2 (second series), stronger effect = lower value 0.991 | S. cerevisiae deletion strains, locus YLR085C, strain ARP6, stronger effect = lower value 0.976 | S. cerevisiae deletion strains, locus YLR262C, strain YPT6, stronger effect = lower value 0.986 | S. cerevisiae deletion strains, locus YML094W, strain GIM5, stronger effect = lower value 1.06 | S. cerevisiae deletion strains, locus YMR219W, strain ESC1, stronger effect = lower value 0.999 | S. cerevisiae deletion strains, locus YMR263W, strain SAP30, stronger effect = lower value 0.984 | S. cerevisiae deletion strains, locus YMR307W, strain GAS1, stronger effect = lower value 0.87 | S. cerevisiae deletion strains, locus YNL128W, strain TEP1, stronger effect = lower value 1.02 | S. cerevisiae deletion strains, locus YNL153C, strain GIM3, stronger effect = lower value 1.01 | S. cerevisiae deletion strains, locus YNL298W, strain CLA4 (second series), stronger effect = lower value 0.997 | S. cerevisiae deletion strains, locus YNL322C, strain KRE1, stronger effect = lower value 1 | S. cerevisiae deletion strains, locus YNR030W, strain Alg12, stronger effect = lower value 1.01 | S. cerevisiae deletion strains, locus YPL055C, strain LGE1, stronger effect = lower value 0.961 | S. cerevisiae deletion strains, locus YPL241C, strain CIN2, stronger effect = lower value 1.03 | S. cerevisiae deletion strains, locus YPR135W, strain CTF4, stronger effect = lower value 1.01 | S. cerevisiae strains, strain wild type, stronger effect = lower value 0.995
